In the library only some 3.6% were active in any assay of this set; here they are far more common.
esBAF inh – SWI/SNF esBAF complex inhibition. mouse ES cells, Bmi1-luciferase knock-in reporter, 24 h; 100% = twice the neutral-well signal. reporter increase, % at 12.5 µM. 2% of 350,000 active; in the data active = activation above about 40%; inconclusive = no clear call, values can overlap the other calls;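 note: 0% = median of the plate's neutral control wells and 100% = double that signal; a rise in the Bmi1 reporter signal indicates esBAF inhibition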
PHOSPHO1 block – PHOSPHO1 (human) inhibition. Q8TCT1. recombinant PHOSPHO1, absorbance phosphatase assay. inhibition, % at 13.3 µM. 1.1% of 290,000 active. AID 1565; in the data active = inhibition above about 60%
Target sequence (Q8TCT1 whole entry, looked up): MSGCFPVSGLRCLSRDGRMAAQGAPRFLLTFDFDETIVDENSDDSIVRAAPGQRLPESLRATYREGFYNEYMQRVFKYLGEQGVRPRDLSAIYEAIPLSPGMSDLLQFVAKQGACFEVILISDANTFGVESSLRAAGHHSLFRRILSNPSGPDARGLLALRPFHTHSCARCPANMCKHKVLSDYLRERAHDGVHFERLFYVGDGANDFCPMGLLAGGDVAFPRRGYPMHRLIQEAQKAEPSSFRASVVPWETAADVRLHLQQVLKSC
A3G deaminase – inhibitors of human APOBEC3G DNA deaminase; Q9HC16; recombinant A3G, ssDNA deamination FAM/TAMRA fluorescence; inhibition, % at 20 µM; 0.28% of 330,000 active; AID 493012;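 active = inhibition of at least 40% at 20 µM, with no more than 30% in the related APOBEC3A deaminase screen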;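 note: plate controls were DMSO wells with A3G for no effect and wells lacking A3G enzyme for full effect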
Target sequence (Q9HC16 whole entry, looked up): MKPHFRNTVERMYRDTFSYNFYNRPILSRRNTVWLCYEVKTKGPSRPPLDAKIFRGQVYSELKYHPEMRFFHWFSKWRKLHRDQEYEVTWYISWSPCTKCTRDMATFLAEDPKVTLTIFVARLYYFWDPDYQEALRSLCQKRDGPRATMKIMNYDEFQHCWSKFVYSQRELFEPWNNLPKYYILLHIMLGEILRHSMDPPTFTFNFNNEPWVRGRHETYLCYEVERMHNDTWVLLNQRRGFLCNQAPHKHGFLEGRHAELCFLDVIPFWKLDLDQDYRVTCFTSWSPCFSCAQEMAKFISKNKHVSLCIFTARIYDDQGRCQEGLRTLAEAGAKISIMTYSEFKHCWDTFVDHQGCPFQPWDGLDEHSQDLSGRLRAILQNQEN
Wnt bcat act – activators of Wnt/beta-catenin signaling; Wnt/beta-catenin reporter cell assay, activator, plate reader; activation, % at 9.35 µM; 1.2% of 300,000 active; in the data active = activation above about 30%, passing the limit was not always enough; inconclusive = no clear call, values can overlap the other calls;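 note: 0% = neutral control wells and 100% = positive control wells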
A3A deaminase – blocks human APOBEC3A ssDNA deamination; P31941; recombinant A3A, FAM/TAMRA ssDNA deamination fluorescence; inhibition, % at 20 µM; 0.41% of 330,000 active; AID 493011;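 active = at least 40% inhibition at 20 µM here, with at most 30% in a related deaminase screen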;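 note: plate controls were A3A with DMSO for no effect and wells lacking A3A enzyme for full effect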
MITF TRPM1 HTS – MITF TRPM1 promoter activation in melanoma cells. activation, % at 12.5 µM. 0.75% of 300,000 active. SK-MEL-5 TRPM1-promoter luciferase, 24 h; % of positive control, neutral wells = 0. AID 588334;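 active = mean activation of at least 80% with every replicate also reaching 80%; inconclusive = mean reaches 80% but some replicate falls short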;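 note: 0% = neutral control wells and 100% = parthenolide positive control wells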
Numbers without * were called inactive; ? = inconclusive; · = no result given.

SMILES	esBAF inh	PHOSPHO1 block	A3G deaminase	Wnt bcat act	A3A deaminase	MITF TRPM1 HTS
CN(CCc1ccccn1)C(=O)CCC1CCCN(C(=O)c2ccsc2)C1 (stereo unspecified)	·	61*	-4	-2	-2	2
CCc1ccc2oc(C(=O)Nc3cccnc3)c(C)c2c1	17	·	-6	·	-1	·
Cc1cccc2cc3c(N)c(C#N)sc3nc12	-62	64*	-8	-4	0	·
COc1ccc(Cc2nc3ccc(C(=O)N(C)Cc4nccs4)cc3o2)cc1OC	-2	42	-7	-2	-6	-8
COc1ccccc1OCc1ccc(C(=O)Nc2ccccc2)cc1	79*	·	-5	29	-3	70
CCc1ccc(C(O)c2ncc(-c3cccc(F)c3)[nH]2)cc1 (stereo unspecified)	87*	·	·	-2	·	·
C[C@@H]1CN([C@H](C)CO)C(=O)Cc2cc(NC(=O)C3CCCCC3)ccc2O[C@H]1CN(C)CC1CC1	2	·	·	·	·	·
CCn1c(-c2ccco2)n[nH]c1=S	-2	41	29	·	-3	1
Cc1nn(-c2ccc3ccccc3c2)c(=O)c2ccccc12	·	30	-4	61*	-2	55
O=C(CCNC(=O)C1CCN(S(=O)(=O)c2ccc(F)cc2)CC1)NCCc1ccc(Cl)cc1	3	64*	-2	-2	-4	-8
COc1ccc(NC(=O)N(C)C[C@@H]2OCCCC[C@@H](C)Oc3ccc(NC(=O)CCCN(C)C)cc3C(=O)N([C@@H](C)CO)C[C@H]2C)cc1	-3	·	·	·	·	·
C#CCn1c(=NC(=O)c2cccs2)sc2cccc(OC)c21	54*	-11	1	13	1	2
C[C@H](NC(=O)C[C@H]1C[C@@H]2c3cc(NC(=O)C4CCOCC4)ccc3O[C@@H]2[C@H](CO)O1)c1ccccc1	-5	·	·	·	·	·
CCc1ccc(OCc2ccc(C(=O)OC)o2)cc1	?	34	-6	31*	-1	89*
COc1ccccc1C#Cc1cnc2c(c1)C(=O)N([C@@H](C)CO)C[C@@H](C)[C@H](CN(C)C(C)=O)O2	3	·	·	·	·	·
O=C(N/N=C/c1ccc2ncccc2c1)c1ccco1	·	16	-1	8	0	5
COC(=O)c1ccc(CN2C(=O)NC(Cc3c[nH]c4ccccc34)C2=O)cc1 (stereo unspecified)	46*	28	-9	4	-3	55
N#CC1=C2SCN(Cc3ccco3)CN2C(=O)CC1c1cccc2ccccc12 (stereo unspecified)	·	39	5	-4	-3	·
S=C(NCCc1ccccc1)Nc1cnc2ccccc2c1	44*	-22	19	15	9	66
O=C(C[C@H]1C[C@@H]2c3cc(NC(=O)C4CCC4)ccc3O[C@@H]2[C@@H](CO)O1)NCc1ccccc1	17	·	·	·	·	·
CC(C)C(=O)Nc1ccc(NC(=O)c2ccc3c(c2)OCO3)cc1	-9	-128	-13	-2	-5	7
COCCNC(=O)C[C@H]1C[C@@H]2c3cc(NC(=O)NC4CCCC4)ccc3O[C@@H]2[C@H](CO)O1	1	·	·	·	·	·
Cc1ccc(/C(N)=N/OC(=O)c2cccs2)cc1	-4	-10	-7	54*	1	17
CC(=O)OCc1nc2ccccc2s1	43*	36	-6	?	-1	10
Nc1ccc(/C=C/C(=O)c2cccs2)cc1	68*	-11	-13	18	-6	70
SMILES	esBAF inh	PHOSPHO1 block	A3G deaminase	Wnt bcat act	A3A deaminase	MITF TRPM1 HTS
CC(=O)NC(=S)NNC(=O)COc1ccc(Br)cc1	·	61*	·	0	·	4
CCCCOc1ccc(-c2nnn(CCC(=O)N3CCOCC3)n2)cc1	63*	19	-1	11	-2	60
CC(C)(C)c1ccc(OCc2ccc(C(=O)N3CCOCC3)o2)cc1	34	41	-4	28	-2	55
O=C(Oc1coc(CSc2ncccn2)cc1=O)c1ccc(Br)o1	·	-3	-5	-1	-7	-13
COc1cc(C)ccc1OCCCCOc1ccccc1C(C)=O	·	19	2	2	6	-6
C=CCCC(=O)NC1CC(C)(C)Cc2c1cnn2-c1ccc(OC)cc1 (stereo unspecified)	0	40	-6	0	0	-7
COc1ccc(CNC(=O)C(c2ccncc2)N(C(=O)Cc2cccs2)c2ccccc2)cc1 (stereo unspecified)	·	-7	·	3	·	-19
CCCc1cc(C(=O)Nc2cccnc2Cl)no1	9	-3	-3	10	-1	·
Cn1c(=O)n(C)c2cc(S(=O)(=O)NCC(=O)O)ccc21	3	11	-5	-1	-3	-6
CCc1cc2c(=O)c(-c3nc(C)cs3)coc2cc1O	48*	24	-1	39*	2	48
O=C(COc1ccccc1[N+](=O)[O-])Nc1ccc2c(c1)OCO2	58*	42	-8	16	3	61
Cc1cccc(/C(N)=N/OC(=O)c2cccs2)c1	-39	50	-3	58*	1	8
O=C(CC1CC1)Nc1ccc2c(c1)[C@H]1C[C@@H](CC(=O)N3CCc4ccccc4C3)O[C@H](CO)[C@H]1O2	4	·	·	·	·	·
O=C(Nc1cc(F)ccc1F)N1C[C@@H]2[C@H](c3ccccc31)[C@@H](CO)N2Cc1ccncc1	1	·	·	·	·	·
O=C(C[C@H]1CC[C@@H](NC(=O)CC2CC2)[C@H](CO)O1)NCc1ccc(-c2ccccc2)cc1	0	·	·	·	·	·
COc1ccc2c(c1)c(C(=O)CNc1nc(C)cs1)c(C)n2C	8	81*	5	-1	18	-4
CCc1ccc2c(COC(=O)c3n[nH]c4ccccc34)cc(=O)oc2c1	77*	21	3	·	2	·
CCC(C)C(=O)Nc1nc(C)c(-c2csc(Nc3cc(Cl)ccc3OC)n2)s1 (stereo unspecified)	-4	91*	-9	-7	0	1
Cc1cccc2c(N=Nc3ccccc3)c(O)[nH]c12	·	23	-2	45*	2	65
CCCCn1c(SCC(=O)N2CCCC2)nnc1-c1ccccc1	8	13	-2	2	3	·
C[C@@H]1CN([C@H](C)CO)C(=O)c2cc(NS(C)(=O)=O)ccc2O[C@@H]1CN(C)CC1CC1	0	·	·	·	·	·
Cc1cccc(Oc2coc3cc(OC(=O)c4cc5ccccc5oc4=O)ccc3c2=O)c1	54*	46	1	·	-3	42
COC(=O)C[C@H]1CC[C@@H](NS(=O)(=O)c2ccc(OC)cc2)[C@H](CO)O1	0	·	·	·	·	·
O=C(Nc1cccc(Cl)c1)c1ccccc1	42*	·	14	20	-1	78
c1ccc2c(c1)NC1(CCCCCC1)n1c-2nc2ccccc21	46*	6	-6	·	-3	·
